# ALDH1A1 block: blocks purified human ALDH1A1 activity; hit rate 7.3% among 220,000; Purified ALDH1A1, NADH fluorescence, propionaldehyde substrate; Potency, µM (series often up to 75.3 µM), inactives show at the highest dose activity, negative = inhibition, most hits filed as inhibitors;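 note: potency is the fitted concentration of half-maximal effect; plate controls were no enzyme wells and a reference inhibitor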
# Target sequence (P00352 whole entry, looked up): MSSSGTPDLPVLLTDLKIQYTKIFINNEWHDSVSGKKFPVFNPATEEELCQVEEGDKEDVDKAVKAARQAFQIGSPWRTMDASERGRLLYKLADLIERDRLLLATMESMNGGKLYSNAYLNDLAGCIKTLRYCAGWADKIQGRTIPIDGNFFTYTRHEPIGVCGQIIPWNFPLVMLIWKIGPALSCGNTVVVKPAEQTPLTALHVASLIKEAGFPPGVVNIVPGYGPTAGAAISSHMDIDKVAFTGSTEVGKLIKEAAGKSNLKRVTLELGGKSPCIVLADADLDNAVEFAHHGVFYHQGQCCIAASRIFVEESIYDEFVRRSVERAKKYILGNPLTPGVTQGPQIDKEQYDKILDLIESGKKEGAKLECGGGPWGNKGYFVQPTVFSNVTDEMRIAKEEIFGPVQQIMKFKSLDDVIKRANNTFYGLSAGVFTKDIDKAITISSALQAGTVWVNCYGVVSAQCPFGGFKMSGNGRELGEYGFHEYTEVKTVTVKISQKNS
# IMPase inh: cell-permeable inhibitors of inositol monophosphatase (IMPase). CHO-M1 cells, IP1 accumulation, HTRF TR-FRET ratio. P97697. 120,000 tested, under 10 active. AID 901. inhibition (IP1 accumulation), % at 46.1 µM; active = well fitted curve in the direction sought with a large enough effect in the signal ratio, not every such curve was filed as active; inconclusive = small, poorly fitted or top-dose-only effect, or a change in a side signal; inactive = no such curve, though single readings can be large or run the other way; the % refers to the signal ratio;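 note: cells stimulated with carbachol in lithium chloride buffer; plate controls were DMSO basal wells for no effect and reference inhibitor wells for full effect; higher means more IMPase inhibition seen as more IP1 and lower FRET ratio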
# Target sequence (P97697 whole entry, looked up): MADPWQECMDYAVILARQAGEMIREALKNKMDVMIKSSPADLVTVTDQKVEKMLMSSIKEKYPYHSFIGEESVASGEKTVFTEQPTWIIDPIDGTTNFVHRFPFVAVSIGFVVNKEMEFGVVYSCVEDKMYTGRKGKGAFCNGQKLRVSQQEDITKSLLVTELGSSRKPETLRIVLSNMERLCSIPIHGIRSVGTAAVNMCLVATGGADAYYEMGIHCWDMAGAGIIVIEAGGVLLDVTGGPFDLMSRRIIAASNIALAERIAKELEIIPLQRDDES
#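 Carbachol-driven Gq signalling in CHO-M1 cells (2000/well) generates IP1. Compounds that block IMPase raise IP1 and so reduce the FRET signal from Eu-anti-IP1 and d2-IP1 after a 10 min room-temperature lysis.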
# NPSR antag: antagonists of human neuropeptide S receptor cAMP signaling. CHO-NPSR cells, cAMP TR-FRET, antagonist mode. Q6W5P4. Potency, µM (doses to about 38.3 µM), without a hit: at the highest dose activity change, negative = inhibition, most hits filed as inhibitors. hit rate 1% among 220,000; active = well fitted curve in the direction sought with a large enough effect; inconclusive = small, poorly fitted or top-dose-only effect, or another doubt; inactive = no such curve, though single readings can be large; an effect the other way counts as inactive or inconclusive; note: potency is the fitted concentration of half-maximal effect; nearly all actives have a fitted effect of over 50% in size
# HPGD inh: inhibitors of human 15-hydroxyprostaglandin dehydrogenase (HPGD). Potency, µM, inactives show at the top dose activity change, negative = inhibition, actives largely listed as inhibitors. hit rate 4.3% among 150,000. purified HPGD, NADH fluorescence kinetic, PGE2 substrate. P15428; note: potency is the fitted concentration of half-maximal effect
#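 20 nM HPGD preincubated 15 min at room temperature with compound in 50 mM Tris-HCl pH 8, 0.01% Tween 20. Started with 1 mM NAD+ and 30 uM prostaglandin E2; NADH fluorescence (360/450 nm) read 5 times over 30-s intervals, last minus first.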
# IMPase Li cell: cell-permeable IMPase inhibitors with lithium potentiation; CHO-M1 cells, IP1 TR-FRET (IP-One), carbachol + lithium; Potency, µM (series often up to 59.4 µM), inactives show at the top dose activity, negative = IMPase inhibition, usual class: inhibitors; hit rate 0.35% among 210,000; active = well fitted curve in the direction sought with a large enough effect; inconclusive = small, poorly fitted or top-dose-only effect, or another doubt; inactive = no such curve, though single readings can be large; an effect the other way counts as inactive or inconclusive;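 note: IP1 builds up when IMPase is blocked and the TR-FRET signal falls; potency is the fitted concentration of half-maximal effect; plate controls were basal vehicle for no effect and high inhibitor control for full effect; nearly all actives have a fitted effect of over 50% in size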
#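 Concentration–response in CHO-M1 cells, lithium-potentiated; 30 min at 37C. IP1 detected by competitive TR-FRET after 10 min lysis at RT. Hill-fitted AC50.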
# PNC assembly inh: inhibitors of perinucleolar compartment assembly; PC3M PTB-GFP, PNC prevalence imaging, 16 h; hits give low values; activity change (PNC), negative = inhibition, % at 10 µM; hit rate 3.1% among 140,000; AID 2417;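 active = readout at or below -70, meaning at least 70% loss of cells showing the perinucleolar compartment, a nuclear body marking cancer cells; inconclusive = readout between -30 and a set limit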;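 note: plate controls were DMSO wells for no effect and camptothecin positive control wells for full effect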
#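 PC3M cells stably expressing PTB-GFP, 750–1000 cells/well, treated 16 h at 37 °C with compound (23 nl of library stock), in duplicate. After paraformaldehyde fixation and Hoechst stain, imaged at 20x; PNC prevalence scored by image analysis.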
# An asterisk follows results filed as active; u = inconclusive; x = not tested or not shown; [ ] = dose if it differs, or a comment. Sampled rows, rich in hits. Any-hit rate of the full collection: about 11%. Unless noted, calls come from the whole dose curve; as a rule, active = well fitted inhibition curve with a large enough effect (not every such curve was filed as active); inconclusive = small, poorly fitted or top-dose-only effect, or another doubt; inactive = no such curve, though single readings can be large or run the other way. Unless noted, % is set by controls: 0 for no effect and ±100 for the full control effect.
SMILES,ALDH1A1 block,IMPase inh,NPSR antag,HPGD inh,IMPase Li cell,PNC assembly inh
O=C(Nc1sc2c(c1C(=O)O)CCCCC2)c1cccs1,u,x,-26%,x,-3%,x
S=C(NCCc1ccccc1)Nc1cccc2cnccc12,20µM*,x,1%,x,13%,x
CCOc1nc(N2CCOCC2)nc(C)c1[N+](=O)[O-],2%,x,8%,-9%,0%,-11
C/C=C\C1=C(CO)C(=O)[C@@H]2OC2C1=O (stereo partly drawn),0.71µM*,x,x,x,x,x
Cc1ccc2nc(NC(=O)CSc3nc4c(c(=O)n3C)SC(C)C4)sc2c1 (stereo not drawn),14µM*,4,-28%[46.1 µM],u,22%[38.3 µM],-3
COc1cccc(C(=O)Nc2ccc(C(=O)O)cc2)c1,-13%,1,-8%[46.1 µM],x,x,19
Cc1ccc(S(=O)(=O)N/N=C2/CC(=O)CC(C)(C)C2)cc1[N+](=O)[O-],x,x,11%,x,x,x
O=C(Nc1cccc(Cl)c1Cl)c1ccc(-c2ccccc2)cc1,-12%,-7,-4%[46.1 µM],u,u,-28
COc1ccc(NC(=O)CC(=O)Nc2ccc(OC)cc2OC)c(OC)c1,27%,-5,4%[46.1 µM],2%,-9%[38.3 µM],-127*
CCOC(=O)c1c(C)[nH]c(C(C)=O)c1C,8.9µM*,4,1%[46.1 µM],-15%,-10%[38.3 µM],25
Clc1ccc(-n2cnnn2)cc1,10%,0,4%[46.1 µM],-1%,0%,-6
O=C1CC(c2ccco2)CC(O)=C1C=NCCN1CCN(C2CC(=O)N(c3ccccc3)C2=O)CC1 (stereo not drawn),u,-21,-8%[46.1 µM],-11%,2%,-100*
Cc1ccc(NC(=O)Cn2ccsc2=N)c([N+](=O)[O-])c1,7.1µM*,x,7%,x,5%,x
C/C(=C1\SC(N2CCOCC2)=NC1=O)c1ccccc1,-7%,-2,-1%[46.1 µM],-5%,8%[38.3 µM],u
Cc1ccc(S(=O)(=O)N/N=C/c2ccc(OS(=O)(=O)c3ccc(C)c([N+](=O)[O-])c3)cc2)cc1,5µM*,5,u,-27%,15%[38.3 µM],u
O=C1c2ccccc2C(O)N1c1ccc(Cl)cc1 (stereo not drawn),19%,-13,7%[46.1 µM],-10%,-13%[38.3 µM],17
CCOC(=O)c1c(C)[nH]c(=S)c(C#N)c1-c1ccc(OC)cc1,u,u,-18%[46.1 µM],u,5%[38.3 µM],23
Cc1ccc(-c2nc(SCC(=O)NCCN3C(=O)CSC3=O)[nH]c2-c2ccc(C)cc2)cc1,-9%,23,-16%[46.1 µM],-19%,0%[38.3 µM],-30
O=C(CCC(=O)OCC(=O)c1cccc([N+](=O)[O-])c1)NC1CCCCC1,x,x,0%[7.67 µM],x,x,x
CCn1c(=O)c2c(n3c(=S)[nH]nc13)-c1ccccc1CC21CCCCC1,22µM*,x,-24%,x,1%,x
O=C(NCCN1C(=O)C2C3C=CC(C3)C2C1=O)Nc1cccnc1 (stereo not drawn),-12%,3,-1%[46.1 µM],3%,0%[38.3 µM],-28
COc1cccc(-n2c(SCC(=O)N3CCc4ccccc43)nnc2-c2c[nH]c3ccccc23)c1,u,x,1%,-15%,0%,14
CCc1cc(/C(Cc2ccccn2)=N\Nc2ccccc2)c(O)cc1O,7.9µM*,x,-37%,x,-3%,x
COc1cc(C=O)ccc1OCCOCCOc1c(C)cc(Cl)cc1Cl,u,3,-19%[46.1 µM],u,-9%[38.3 µM],29
CCc1cc2c(N[C@@H](Cc3c[nH]c4ccccc34)C(=O)O)ncnc2s1,1%,-2,-11%[46.1 µM],-13%,-7%,-25
SMILES,ALDH1A1 block,IMPase inh,NPSR antag,HPGD inh,IMPase Li cell,PNC assembly inh
O=S(=O)(NCCc1ccccc1)c1cccc(S(=O)(=O)N2CCOCC2)c1,-4%,7,-14%[46.1 µM],-2%,14%[38.3 µM],15
Cc1ccc2c(c1)/C(=N/OC(=O)c1ccc(F)cc1)CCS2,3%,6,-9%[46.1 µM],u,9%[38.3 µM],24
CCN(CC)CCCn1c(=S)[nH]c2cc(OC)c(OC)cc2c1=O,17%,0,-5%[46.1 µM],-1%,30%[38.3 µM],u
O=C(O)CCc1ccc(-c2ccc(Cl)cc2)o1,u,-5,-2%[46.1 µM],u,1%[38.3 µM],0
O=[N+]([O-])C1=C(Nc2cccc3ccccc23)CS(=O)(=O)C1,u,-2,-20%[46.1 µM],20µM*,18%[38.3 µM],-11
Cn1cc(-c2nc3cnc(Oc4ccccc4)nc3n(C)c2=O)c2ccccc21,-8%,x,x,x,7.1µM*,x
O=C(c1cc2cc(Br)ccc2oc1=O)N1CCN(c2ccccn2)CC1,2%,-13,4%[46.1 µM],-8%,-1%[38.3 µM],1
COc1ccc(/C=C(/C#N)c2nc(-c3ccc(-c4ccccc4)cc3)cs2)cc1,x,-4,x,x,x,x
CC1CCN(c2nncc3ccccc23)CC1,-3%,u,4%[46.1 µM],-5%,-7%[38.3 µM],-93*
COc1ccc(NC(=O)Cn2nnc3sc4c(c3c2=O)CC(C)(C)OC4)cc1,x,x,0%,x,x,x
CCOc1ccc(/C=C2/SC(=S)N(C(C(=O)O)c3ccccc3)C2=O)cc1OCC (stereo not drawn),u,x,-28%,x,-3%,x
CCc1nc(C)ccc1OC(=O)C12CC3CC(CC(C3)C1)C2,18µM*,-8,-11%,-21%,28%,13
Fc1ccc(CSc2nncn2NCc2ccccc2)cc1,4%,u,16%[46.1 µM],2%,-3%,-21
CCN(C(=O)CN1C(=S)NC(C)(C)CC1C)c1ccc(C)c(C)c1 (stereo not drawn),28µM*,x,-33%,x,10%,x
CCCCOCCOCCOCc1cc2c(cc1CCC)OCO2,10µM*,x,x,-11%,22%,x
O=C(NCC1CCCO1)c1ccc2c(=O)n(Cc3ccco3)c(SCC(=O)N3CCCC3)nc2c1 (stereo not drawn),u,1,-4%[46.1 µM],u,-4%[38.3 µM],39
CC1CCN(C(=S)c2ccc3c(c2)OCO3)CC1,u,10,-5%[46.1 µM],28µM*,34%[38.3 µM],8
CCOC(=O)c1[nH]c(C)c(C(=O)OCC(=O)N(C)C2CCS(=O)(=O)C2)c1C (stereo not drawn),4%,x,18%,x,-7%,x
COCC(=O)Oc1c(Sc2ccccc2[N+](=O)[O-])c(C)nn1C(C)(C)C,8.9µM*,x,-8%,x,2%,x
O=c1oc2ccccc2nc1/C=C(O)/C=C/c1ccc(F)cc1,-137%,-4,-10%,u,9%,-19
COc1cccc(-c2cc(C(=O)N3CCCCC3C)no2)c1 (stereo not drawn),-13%,7,u,16µM*,-7%[38.3 µM],56
CC(C)(C)c1[nH]c2ccccc2c1/C=N/O,10%,-3,2%[46.1 µM],2µM*,4%[38.3 µM],7
CCC(CC)=NNc1cccc([N+](=O)[O-])c1,28µM*,2,0%[46.1 µM],u,16%,-21
CC(=O)Nc1cccc(NC(=O)c2sc3ncn(CC(=O)N4CCCCC4)c(=O)c3c2C)c1,0.89µM*,3,-15%[46.1 µM],-27%,16%[38.3 µM],-26
CCN(CC)S(=O)(=O)c1ccc(C(=O)NCc2n[nH]c(=S)n2-c2ccccc2OC)cc1,u,6,-4%[46.1 µM],-13%,-23%[38.3 µM],18
O=C(OCC1COc2ccccc2O1)c1ccccc1F (stereo not drawn),-6%,4,-8%[46.1 µM],-15%,-22%[38.3 µM],-21
